Test results as given in ChEMBL document CHEMBL3433997, “St. Jude Leishmania screening dataset” (2016).

What follows are molecules tested against Glucose transporter (Leishmania mexicana) (UniProt O61059) (assay: ST_JUDE_LEISH: Cytotoxicity at 2uM final concentration against transgenic Leishmania Mexicana promastigotes LmGT2 that are glucose transport deficient and complemented with the L. Mexicana glucose transporter 2. Activity is measured by DNA content using SYBR green in vitro).
Format: functional

**Q.** With `CC(Cc1ccc(NC(=O)c2ccc(CC(C)NCc3ccc(Cl)c(Cl)c3)cc2)cc1)NCCc1cccc(Cl)c1` (centres undefined) as the molecule, how does the inhibition read?
**A.** -0.17%

**Q.** Which inhibition does the source give for `CCn1c(Sc2ccc([N+](=O)[O-])c(C#N)c2)nnc1-c1ccc(Cl)cc1` here?
**A.** 12.8%

**Q.** With `Cc1ccc(CN2CCCN(Cc3ccc(C(=O)Nc4ccc(Cl)cc4)cc3)CC2)s1` as the molecule, how does the inhibition read?
**A.** 0.05%

**Q.** `CCN(CC)CCN1C(=O)c2oc3ccc(Cl)cc3c(=O)c2C1c1ccc(SC)cc1` (centres undefined) was tested. Which inhibition did it give?
**A.** 8.97%

**Q.** With `COc1ccc(-c2cnc(N)c(-c3nc4cc(Br)ccc4[nH]3)c2)cc1` as the molecule, how does the inhibition read?
**A.** 6.12%

**Q.** How did the inhibition turn out when `COc1ccc(Cc2nc(/N=C(\N)Nc3ccccc3)ccc2OC)cc1` was run?
**A.** -0.02%

**Q.** How did the inhibition turn out when `NC1CCCN(Cc2ccc(-c3ccc(-c4nc5ccccc5[nH]4)s3)cc2)C1` (centres undefined) was run?
**A.** 9.09%

**Q.** Which inhibition does the source give for `O=C(Nc1ccccc1)NC1CCN(CCC2(c3ccc(Cl)c(Cl)c3)COCN(C(=O)c3ccccc3)C2)C1` (centres undefined) here?
**A.** 4.63%

**Q.** `CN1CCN(Cc2ccc(-c3ccc4c(Nc5ccc(F)cc5Cl)ccnc4c3)o2)CC1` was tested. Which inhibition did it give?
**A.** 1.39%

**Q.** For `O=C(CCCCCNC(=O)c1ccc(O)c(-c2ccc(Cl)c(Cl)c2)c1)NCCN1CCOCC1`, which inhibition is on record?
**A.** 2.65%

**Q.** With `Cc1cc(C(=O)CN2C(=O)NC3(CCCc4ccccc43)C2=O)c(C)n1Cc1ccc(F)cc1` (centres undefined) as the molecule, how does the inhibition read?
**A.** 5.14%

**Q.** Which inhibition does the source give for `O=C(NCc1ccc(Cl)cc1)c1ccc(CN2CCCN(CC3CCCCC3)CC2)cc1` here?
**A.** 5.25%

**Q.** Which inhibition does the source give for `O=C(Nc1ccc(-c2nc3ccccc3[nH]2)cc1)c1ccc(N2CCCC2)c([N+](=O)[O-])c1` here?
**A.** 1.2%

**Q.** How did the inhibition turn out when `Cc1cc(F)ccc1-c1nc(N(C)CCN(C)C(=O)N(C)c2ccccc2)nc2c1ccc(=O)n2-c1c(F)cccc1F` was run?
**A.** 9.88%

**Q.** With `CN(CCN1CCC(c2c[nH]c3ccccc23)CC1)c1ccc(-c2nc3cc(Cl)c(Cl)cc3[nH]2)cc1` as the molecule, how does the inhibition read?
**A.** 0.74%

**Q.** How did the inhibition turn out when `CC(C)(CN1CCCC1)CN(Cc1ccc(-c2ccc(C(F)(F)F)cc2)cc1)C(=O)Cn1c(CCc2cccc(F)c2F)nc(=O)c2ccccc21` was run?
**A.** 8.96%

**Q.** For `COc1ccc(CNC2CCN(C)CC2)cc1-c1ccc(S(=O)(=O)NCc2ccccc2)cc1`, which inhibition is on record?
**A.** 5.02%

**Q.** How did the inhibition turn out when `Cc1cccc2nc(-c3cccc(-c4ccc(CN5CCC(C(N)=O)CC5)cc4)c3)[nH]c12` was run?
**A.** 9.06%

**Q.** Which inhibition does the source give for `O=C(N[C@H]1CCN(Cc2ccc(OCCN3CCNCC3)c(Cl)c2)C1)c1ccc(Cl)c(Cl)c1` here?
**A.** -2.23%

**Q.** For `COc1ccc(CC(=O)Nc2ccc(Nc3nc(C)cc(N(C)C)n3)cc2)cc1`, which inhibition is on record?
**A.** 1.53%

**Q.** How did the inhibition turn out when `CCN(CC)CCN(Cc1ccc(-c2ccc(C(F)(F)F)cc2)cc1)C(=O)Cn1c(CCc2ccc(F)c(C#N)c2)nc(=O)c2ccccc21` was run?
**A.** 8.84%

**Q.** How did the inhibition turn out when `c1ccc2cc3c(Nc4ccc(N5CCCCC5)cc4)ccnc3cc2c1` was run?
**A.** 2.3%

**Q.** With `CC(Oc1ccc(Cl)cc1)C(=O)Nc1cc(C(F)(F)F)ccc1N1CCOCC1` (centres undefined) as the molecule, how does the inhibition read?
**A.** 6.86%

**Q.** How did the inhibition turn out when `O=C(Nc1cc(C(F)(F)F)cc(C(F)(F)F)c1)N1CCC(CCN2CCC(c3c[nH]c4ccccc34)CC2)CC1` was run?
**A.** 4.71%

**Q.** With `Cc1nnc(-c2cccc(Nc3ccnc4cc(-c5nccs5)ccc34)c2)o1` as the molecule, how does the inhibition read?
**A.** 9.75%

**Q.** For `CCCc1cc(OC)c(C[C@@H]2c3cc(O)c(Cl)cc3CCN2C)cc1OC`, which inhibition is on record?
**A.** 3%

**Q.** `COc1ccccc1CN1CCC(NC(=O)c2ccc(-c3ccc(N(C)C)cc3)s2)CC1` was tested. Which inhibition did it give?
**A.** 8.12%

**Q.** `Nc1nc(N)c2c(ccc3c2ccn3CCCC2CCCNC2)n1` (centres undefined) was tested. Which inhibition did it give?
**A.** 1.44%

**Q.** With `CC(C)(C)c1ccc(CNC(=O)c2ccc(-c3nc4ccc(Cl)cc4[nH]3)cc2)cc1` as the molecule, how does the inhibition read?
**A.** 1.63%

**Q.** Which inhibition does the source give for `CCCCn1c(=N)c(C(=O)NCc2cccnc2)cc2c(=O)n3cccc(C)c3nc21` here?
**A.** 2.74%

**Q.** Which inhibition does the source give for `CC(C)c1cccc(OCC2CCN(c3ncc(C(=O)NC4CC4)cc3Cl)CC2)c1` here?
**A.** -0.2%

**Q.** Which inhibition does the source give for `O=C1C(=Cc2c(O)ccc3ccccc23)SC(=NCc2ccccc2)N1Cc1ccccc1` here?
**A.** 3.38%

**Q.** For `CN1CCN(c2ccc(CNc3ccc4ncc(-c5ccc(OC(F)(F)F)cc5)n4n3)cc2)CC1`, which inhibition is on record?
**A.** -1.25%

**Q.** How did the inhibition turn out when `COc1cc(C(F)(F)F)cc2[nH]c(CNCCCNc3nc4ccccc4[nH]3)cc12` was run?
**A.** 5.01%

**Q.** `CCC(CC)N1CCN(CC(=O)Nc2ccc([N+](=O)[O-])cc2C(=O)Nc2cccc(OC)c2)CC1` was tested. Which inhibition did it give?
**A.** 1.35%

**Q.** `CC(=O)N1N=C(c2[nH]c3ccc(Br)cc3c2C)OC1c1ccccc1` (centres undefined) was tested. Which inhibition did it give?
**A.** 3.6%

**Q.** Which inhibition does the source give for `CN1CCC(NCc2ccc(-c3ccc(S(=O)(=O)NCc4ccccc4)c(F)c3)cc2)CC1` here?
**A.** 7.68%

**Q.** Which inhibition does the source give for `O=C(Nc1ccc(-c2nc3cc4ccccc4cc3[nH]2)cc1)c1cccc(Br)c1` here?
**A.** 5.72%

**Q.** For `CN(C)CCN(Cc1ccccc1)c1ccc([N+](=O)[O-])cc1C(F)(F)F`, which inhibition is on record?
**A.** 8.1%
